Laboratory results as given in PubChem BioAssay AID1037 (National Center for Advancing Translational Sciences (NCATS), 2008).
Calls of active or inactive are those of the source. The call rests on the fitted dose curve.

Assay: NSCLC 2 Cell Viability Secondary Assay for qHTS Assay for Epigenetic Modulators
Conditions: NSCLC 2 viability, MTS absorbance, 4 days
From the text: NIH Molecular Libraries Screening Centers Network [MLSCN] NIH Chemical Genomics Center [NCGC] MLSCN Grant: 1 X01 MH079860-01 Assay Provider: Elisabeth D. Martinez, University of Texas SW Medical Center NCGC Assay Overview: This secondary assay characterizes selected actives identified in the qHTS of the Locus Derepression (LDR) assay (PubChem AID 597). The LDR assay detects the derepression of a GFP reporter that is stably integrated in a region of the genome of murine c127i mammary cells that is presumably silenced. Compounds that cause derepression of the locus to express GFP are identified by enumerating GFP positive cells using a laser-scanning microplate cytometer. Selected LDR actives were assayed for killing of NSCLC 2, a patient-derived nonsmall cell lung carcinoma line. Known epigenetic drugs, like histone deacetylase inhibitors, can block cancer cell growth. NSCLC 2 cell viability was measured using Cell Titer 96 AQueous One (Promega), an assay which detects the ability of metabolically active cells to reduce a tetrazolium salt substrate (MTS), into a soluble formazan product that can be measured by colorimetry.
NCGC Assay Protocol Summary NSCLC 2 cells were plated in 96-well flat bottom tissue culture dishes (Corning) and grown overnight at 37 C and 5% CO2, then treated with compounds, incubated 4 days, and assayed for viability using the Cell Titer 96 AQueous One kit (Promega) according to the manufacturer's protocol. Absorbance at 490 nm and 650 nm (reference) was measured by a Spectra Max (Molecular Devices). Data were normalized to the untreated control (100% viability). Each cell line was tested in one or two independent assays, each containing 4 or 8 replicates. For further details, see R.L. Johnson, W. Huang, A. Jadhav, C.P. Austin, J. Inglese, E.D. Martinez, A Quantitative High-Throughput Screen Identifies Potential Epigenetic Modulators of Gene Expression, Analytical Biochemistry (2007), doi: 10.1016/j.ab.2007.12.028

SMILES	outcome	Potency
O=C(CSc1cccc2cccnc12)NCc1ccccc1	inactive	–
O=Nc1ccc(O)c2ncccc12	–	1000 nM (active)
CC(C)C(=O)NC(c1ccc(N(C)C)cc1)c1ccc2cccnc2c1O (stereo not drawn)	–	200 nM (active)
O=C(CSc1cccc2cccnc12)N1CCCC1	inactive	–
CC(C)C(=O)NC(c1ccco1)c1cc([N+](=O)[O-])c2cccnc2c1O (stereo not drawn)	–	6000 nM (active)
CC(C)C(=O)NC(c1ccco1)c1ccc2cccnc2c1O (stereo not drawn)	–	800 nM (active)
CC(/C=C/C(=O)NO)=C\[C@@H](C)C(=O)c1ccc(N(C)C)cc1	–	40 nM (active)
CN1C(=S)SC(c2ccccc2)N(C)C1c1ccccc1 (stereo not drawn)	inactive	–
